# Assays:
# Assay in all cases: DAPPL (digital affinity profiling via proximity ligation, sequencing); 10 mM Tris-HCl pH 7.5, 50 mM NaCl, 1 mM DTT, 4% glycerol, room temperature, 30 min; GST-TFs on glutathione beads, 16-mer random dsDNA library, 0.1% formaldehyde crosslink after washing; high values mean tight binding
# [1] = target: T1, FEV (Homo sapiens, UniProt Q99581 1-238); settings: protein: recombinant; tags: N-terminal GST; dsDNA, one strand shown
# T1 sequence: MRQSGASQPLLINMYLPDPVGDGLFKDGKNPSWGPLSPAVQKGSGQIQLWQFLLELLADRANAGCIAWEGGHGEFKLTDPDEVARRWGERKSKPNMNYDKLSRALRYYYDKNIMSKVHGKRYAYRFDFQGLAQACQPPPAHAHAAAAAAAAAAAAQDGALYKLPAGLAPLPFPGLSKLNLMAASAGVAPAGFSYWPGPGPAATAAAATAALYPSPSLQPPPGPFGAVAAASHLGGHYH
# In short: (§1)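 Sequencing on an Illumina NextSeq500 followed washing, crosslinking with 0.1% formaldehyde, proximity ligation (BsaI/T4 ligase, 1 h, 37 °C) and PCR amplification of pools that had been incubated for 30 min at room temperature with 200 nmole of a random double-stranded 16-mer DNA library in Tris/NaCl/DTT/glycerol buffer. Each pool held DNA-barcoded human transcription factors, expressed in yeast as GST fusions and captured on glutathione beads, plus a tag-only sample. Binding signal is a hexamer's read frequency for a factor divided by its frequency in the tag-only sample.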
# [2] = target: ETV5 (Homo sapiens, UniProt P41161 1-510); settings: protein: recombinant; tags: N-terminal GST; dsDNA, one strand shown
# In short: as §1
# [3] = target: HSF1 (Homo sapiens, UniProt Q00613 1-529); settings: protein: recombinant; tags: N-terminal GST; chain copies: 3; dsDNA, one strand shown
# In short: as §1
# [4] = target: ELF4 (Homo sapiens, UniProt Q99607 1-663); settings: protein: recombinant; tags: N-terminal GST; dsDNA, one strand shown
# In short: as §1
# [5] = target: T2, ELK4 (Homo sapiens, UniProt P28324-2 1-405); settings: protein: recombinant; tags: N-terminal GST; dsDNA, one strand shown
# T2 sequence: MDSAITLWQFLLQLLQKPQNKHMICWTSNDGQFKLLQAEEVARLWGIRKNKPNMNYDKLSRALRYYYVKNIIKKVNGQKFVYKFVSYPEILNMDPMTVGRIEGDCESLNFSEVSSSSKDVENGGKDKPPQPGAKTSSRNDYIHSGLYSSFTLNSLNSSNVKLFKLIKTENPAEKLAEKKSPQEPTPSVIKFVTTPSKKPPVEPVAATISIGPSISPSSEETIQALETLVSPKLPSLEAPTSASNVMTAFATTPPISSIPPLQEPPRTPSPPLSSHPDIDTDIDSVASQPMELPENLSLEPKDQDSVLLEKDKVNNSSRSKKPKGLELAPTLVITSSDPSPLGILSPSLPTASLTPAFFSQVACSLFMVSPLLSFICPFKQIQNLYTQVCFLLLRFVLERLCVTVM
# In short: as §1
# [6] = target: T3, ETV2 (Homo sapiens, UniProt O00321 1-342); settings: protein: recombinant; tags: N-terminal GST; dsDNA, one strand shown
# T3 sequence: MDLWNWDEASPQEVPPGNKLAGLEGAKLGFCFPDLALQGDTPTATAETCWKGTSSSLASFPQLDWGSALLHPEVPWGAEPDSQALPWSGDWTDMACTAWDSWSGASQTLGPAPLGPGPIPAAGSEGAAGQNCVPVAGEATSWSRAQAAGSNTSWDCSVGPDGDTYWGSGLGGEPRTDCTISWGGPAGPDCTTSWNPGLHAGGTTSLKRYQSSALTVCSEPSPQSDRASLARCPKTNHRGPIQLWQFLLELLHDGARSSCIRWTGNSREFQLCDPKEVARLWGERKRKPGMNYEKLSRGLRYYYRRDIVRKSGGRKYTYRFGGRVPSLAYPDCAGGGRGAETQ
# In short: as §1
# [7] = target: T4, ELF3 (Homo sapiens, UniProt P78545 1-371); settings: protein: recombinant; tags: N-terminal GST; dsDNA, one strand shown
# T4 sequence: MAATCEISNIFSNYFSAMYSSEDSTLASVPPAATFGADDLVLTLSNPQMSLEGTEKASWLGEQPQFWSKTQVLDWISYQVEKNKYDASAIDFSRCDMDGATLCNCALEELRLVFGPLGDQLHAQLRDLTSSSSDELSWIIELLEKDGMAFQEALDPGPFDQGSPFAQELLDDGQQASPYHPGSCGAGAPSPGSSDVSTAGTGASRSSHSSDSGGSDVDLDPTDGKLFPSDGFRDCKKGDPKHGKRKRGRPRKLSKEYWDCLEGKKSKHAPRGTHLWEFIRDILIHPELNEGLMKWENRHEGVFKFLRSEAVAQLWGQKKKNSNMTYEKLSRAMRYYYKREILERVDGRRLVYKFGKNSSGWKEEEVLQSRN
# In short: as §1
# [8] = target: ETV1 (Homo sapiens, UniProt P50549 1-477); settings: protein: recombinant; tags: N-terminal GST; dsDNA, one strand shown
# In short: as §1
# [9] = target: T5, ERF (Homo sapiens, UniProt P50548 1-548); settings: protein: recombinant; tags: N-terminal GST; dsDNA, one strand shown
# T5 sequence: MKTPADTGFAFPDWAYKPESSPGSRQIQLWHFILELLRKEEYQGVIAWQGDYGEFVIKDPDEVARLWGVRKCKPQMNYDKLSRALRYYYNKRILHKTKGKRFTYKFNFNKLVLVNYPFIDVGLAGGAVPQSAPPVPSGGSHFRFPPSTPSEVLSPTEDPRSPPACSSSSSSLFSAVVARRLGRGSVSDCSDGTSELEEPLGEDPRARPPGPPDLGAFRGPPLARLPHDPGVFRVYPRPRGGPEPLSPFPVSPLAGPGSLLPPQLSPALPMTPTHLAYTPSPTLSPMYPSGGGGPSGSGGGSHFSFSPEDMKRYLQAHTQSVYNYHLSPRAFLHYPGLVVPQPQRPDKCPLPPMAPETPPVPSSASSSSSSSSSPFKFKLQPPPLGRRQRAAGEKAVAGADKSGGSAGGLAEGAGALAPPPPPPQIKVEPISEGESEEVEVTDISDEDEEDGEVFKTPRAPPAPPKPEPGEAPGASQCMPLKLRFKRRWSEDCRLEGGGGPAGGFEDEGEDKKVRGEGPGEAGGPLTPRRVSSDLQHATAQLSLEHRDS
# In short: as §1
# [10] = target: T6, ETV3L (Homo sapiens, UniProt Q6ZN32 1-361); settings: protein: recombinant; tags: N-terminal GST; dsDNA, one strand shown
# T6 sequence: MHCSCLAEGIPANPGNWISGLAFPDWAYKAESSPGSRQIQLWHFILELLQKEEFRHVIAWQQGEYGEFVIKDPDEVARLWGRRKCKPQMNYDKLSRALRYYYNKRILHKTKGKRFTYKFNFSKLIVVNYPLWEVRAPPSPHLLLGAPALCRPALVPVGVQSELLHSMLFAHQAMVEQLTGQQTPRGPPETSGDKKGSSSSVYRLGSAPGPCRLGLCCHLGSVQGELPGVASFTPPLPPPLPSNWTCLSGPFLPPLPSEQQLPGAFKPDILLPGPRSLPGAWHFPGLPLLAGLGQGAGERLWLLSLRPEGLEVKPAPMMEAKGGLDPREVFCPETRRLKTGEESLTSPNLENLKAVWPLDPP
# In short: as §1
# [11] = target: T7, ETS2 (Homo sapiens, UniProt P15036 1-469); settings: protein: recombinant; tags: N-terminal GST; dsDNA, one strand shown
# T7 sequence: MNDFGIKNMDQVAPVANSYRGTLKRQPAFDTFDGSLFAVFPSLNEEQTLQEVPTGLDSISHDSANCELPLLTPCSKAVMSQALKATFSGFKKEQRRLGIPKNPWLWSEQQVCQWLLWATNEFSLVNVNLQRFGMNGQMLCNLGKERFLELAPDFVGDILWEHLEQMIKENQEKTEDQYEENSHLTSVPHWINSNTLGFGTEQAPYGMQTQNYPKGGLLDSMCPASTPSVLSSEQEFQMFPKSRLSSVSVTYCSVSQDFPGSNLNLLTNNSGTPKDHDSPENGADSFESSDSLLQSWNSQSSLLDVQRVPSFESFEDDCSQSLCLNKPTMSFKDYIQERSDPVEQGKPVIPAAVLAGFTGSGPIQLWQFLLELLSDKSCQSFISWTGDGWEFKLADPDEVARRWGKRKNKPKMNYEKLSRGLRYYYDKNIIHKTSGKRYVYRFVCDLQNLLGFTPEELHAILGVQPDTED
# In short: as §1
# [12] = target: T8, SPDEF (Homo sapiens, UniProt O95238 1-335); settings: protein: recombinant; tags: N-terminal GST; dsDNA, one strand shown
# T8 sequence: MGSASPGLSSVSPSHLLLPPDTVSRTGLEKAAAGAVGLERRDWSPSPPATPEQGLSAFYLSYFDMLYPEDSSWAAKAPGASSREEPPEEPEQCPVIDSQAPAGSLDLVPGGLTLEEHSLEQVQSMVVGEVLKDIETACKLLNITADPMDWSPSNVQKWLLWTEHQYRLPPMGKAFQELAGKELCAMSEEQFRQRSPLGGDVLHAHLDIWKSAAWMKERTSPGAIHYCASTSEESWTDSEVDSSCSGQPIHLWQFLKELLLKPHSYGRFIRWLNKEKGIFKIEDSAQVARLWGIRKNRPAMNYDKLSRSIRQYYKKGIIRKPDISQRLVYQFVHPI
# In short: as §1
# [13] = target: T9, ELF5 (Homo sapiens, UniProt Q9UKW6-2 1-255); settings: protein: recombinant; tags: N-terminal GST; dsDNA, one strand shown
# T9 sequence: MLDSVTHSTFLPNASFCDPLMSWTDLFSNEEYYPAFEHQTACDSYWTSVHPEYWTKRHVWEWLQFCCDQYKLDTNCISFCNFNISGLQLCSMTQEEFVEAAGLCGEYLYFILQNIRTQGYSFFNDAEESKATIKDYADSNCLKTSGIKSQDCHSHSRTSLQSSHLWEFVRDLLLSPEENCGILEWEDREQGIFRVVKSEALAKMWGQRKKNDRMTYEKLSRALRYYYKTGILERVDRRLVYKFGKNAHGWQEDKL
# In short: as §1
# [14] = target: T10, ETV3 (Homo sapiens, UniProt P41162-2 1-143); settings: protein: recombinant; tags: N-terminal GST; dsDNA, one strand shown
# T10 sequence: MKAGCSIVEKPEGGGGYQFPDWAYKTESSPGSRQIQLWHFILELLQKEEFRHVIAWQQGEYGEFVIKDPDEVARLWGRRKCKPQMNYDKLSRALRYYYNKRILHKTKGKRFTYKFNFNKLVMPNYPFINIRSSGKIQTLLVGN
# In short: as §1
# [15] = target: ETV6 (Homo sapiens, UniProt P41212 1-452); settings: protein: recombinant; tags: N-terminal GST; dsDNA, one strand shown
# In short: as §1
# Sequence of HSF1 (Q00613 whole entry): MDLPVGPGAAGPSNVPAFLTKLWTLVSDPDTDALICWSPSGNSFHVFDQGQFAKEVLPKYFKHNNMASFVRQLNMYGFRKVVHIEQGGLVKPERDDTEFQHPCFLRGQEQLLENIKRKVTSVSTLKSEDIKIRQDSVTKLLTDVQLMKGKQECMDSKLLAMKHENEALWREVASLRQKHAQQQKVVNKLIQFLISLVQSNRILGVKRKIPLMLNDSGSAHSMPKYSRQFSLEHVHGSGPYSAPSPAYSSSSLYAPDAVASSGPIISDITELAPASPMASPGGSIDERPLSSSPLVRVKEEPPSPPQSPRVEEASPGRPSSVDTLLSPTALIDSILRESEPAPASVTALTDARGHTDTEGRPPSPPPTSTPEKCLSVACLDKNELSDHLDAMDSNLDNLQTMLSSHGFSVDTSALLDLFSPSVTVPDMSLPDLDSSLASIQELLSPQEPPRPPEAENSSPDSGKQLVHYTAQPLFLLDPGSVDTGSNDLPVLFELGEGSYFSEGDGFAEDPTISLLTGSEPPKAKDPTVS
# Sequence of ELF4 (Q99607 whole entry): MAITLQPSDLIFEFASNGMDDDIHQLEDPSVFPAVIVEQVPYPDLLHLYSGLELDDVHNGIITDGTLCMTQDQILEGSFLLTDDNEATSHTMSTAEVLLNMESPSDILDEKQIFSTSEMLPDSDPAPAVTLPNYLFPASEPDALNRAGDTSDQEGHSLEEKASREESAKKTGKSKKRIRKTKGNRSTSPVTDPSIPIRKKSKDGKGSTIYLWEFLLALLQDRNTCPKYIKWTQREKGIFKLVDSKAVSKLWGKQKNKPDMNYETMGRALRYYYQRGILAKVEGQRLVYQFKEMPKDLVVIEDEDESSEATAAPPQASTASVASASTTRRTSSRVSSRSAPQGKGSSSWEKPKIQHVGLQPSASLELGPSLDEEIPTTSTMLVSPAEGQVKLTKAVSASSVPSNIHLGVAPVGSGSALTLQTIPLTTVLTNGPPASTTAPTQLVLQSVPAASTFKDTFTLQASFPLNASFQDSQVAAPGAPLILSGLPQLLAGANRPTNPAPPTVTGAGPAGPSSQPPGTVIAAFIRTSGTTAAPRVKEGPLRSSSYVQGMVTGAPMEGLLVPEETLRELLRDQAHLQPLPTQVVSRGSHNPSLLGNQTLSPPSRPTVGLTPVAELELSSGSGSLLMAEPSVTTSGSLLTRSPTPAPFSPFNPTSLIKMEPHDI
# Sequence of ETV5 (P41161 whole entry): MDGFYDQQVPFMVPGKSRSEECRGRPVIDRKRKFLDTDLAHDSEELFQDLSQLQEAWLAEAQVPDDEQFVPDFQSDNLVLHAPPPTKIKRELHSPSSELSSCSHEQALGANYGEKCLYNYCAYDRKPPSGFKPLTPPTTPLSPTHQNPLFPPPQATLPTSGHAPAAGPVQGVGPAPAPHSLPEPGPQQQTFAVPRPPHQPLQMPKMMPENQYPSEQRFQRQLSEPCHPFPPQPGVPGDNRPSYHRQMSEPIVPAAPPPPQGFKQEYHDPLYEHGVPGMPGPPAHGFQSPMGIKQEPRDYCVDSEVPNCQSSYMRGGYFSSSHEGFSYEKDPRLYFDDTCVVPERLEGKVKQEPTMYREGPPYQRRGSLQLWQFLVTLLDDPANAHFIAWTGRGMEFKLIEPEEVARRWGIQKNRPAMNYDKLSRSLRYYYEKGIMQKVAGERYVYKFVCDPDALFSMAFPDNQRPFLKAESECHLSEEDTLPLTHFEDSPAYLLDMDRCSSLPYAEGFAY
# Sequence of ETV6 (P41212 whole entry): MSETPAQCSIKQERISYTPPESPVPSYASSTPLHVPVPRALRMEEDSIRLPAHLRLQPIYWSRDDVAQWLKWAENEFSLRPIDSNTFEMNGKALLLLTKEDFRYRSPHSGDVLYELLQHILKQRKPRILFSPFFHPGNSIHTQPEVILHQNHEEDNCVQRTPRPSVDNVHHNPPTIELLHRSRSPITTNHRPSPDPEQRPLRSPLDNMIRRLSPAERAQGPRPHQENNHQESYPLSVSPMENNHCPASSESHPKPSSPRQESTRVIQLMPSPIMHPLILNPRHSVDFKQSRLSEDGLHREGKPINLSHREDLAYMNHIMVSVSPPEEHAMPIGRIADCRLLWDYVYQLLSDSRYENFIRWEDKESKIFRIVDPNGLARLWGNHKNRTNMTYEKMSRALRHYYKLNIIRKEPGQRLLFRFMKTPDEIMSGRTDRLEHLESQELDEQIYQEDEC
# Sequence of ETV1 (P50549 whole entry): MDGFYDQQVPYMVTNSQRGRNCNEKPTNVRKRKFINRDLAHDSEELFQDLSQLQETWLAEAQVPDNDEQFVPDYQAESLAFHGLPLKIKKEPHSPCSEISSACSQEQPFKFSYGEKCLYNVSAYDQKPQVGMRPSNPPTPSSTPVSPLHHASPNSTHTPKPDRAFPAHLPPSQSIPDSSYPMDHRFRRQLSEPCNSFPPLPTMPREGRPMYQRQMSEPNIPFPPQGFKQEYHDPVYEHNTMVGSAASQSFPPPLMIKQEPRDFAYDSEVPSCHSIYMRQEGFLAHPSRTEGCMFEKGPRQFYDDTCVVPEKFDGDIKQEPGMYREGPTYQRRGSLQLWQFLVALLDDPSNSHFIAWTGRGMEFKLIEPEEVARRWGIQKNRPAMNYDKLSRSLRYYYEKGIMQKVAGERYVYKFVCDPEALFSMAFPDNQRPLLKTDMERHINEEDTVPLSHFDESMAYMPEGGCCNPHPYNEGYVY
sequence,measurement,setting,value
GCATTC,binding signal,[1],"1.08 fold enrichment (6-mer frequency, TF over GST control)"
same,binding signal,[2],"1.1 fold enrichment (6-mer frequency, TF over GST control)"
same,binding signal,[3],"1.17 fold enrichment (6-mer frequency, TF over GST control)"
same,binding signal,[4],"1.1 fold enrichment (6-mer frequency, TF over GST control)"
same,binding signal,[5],"1.05 fold enrichment (6-mer frequency, TF over GST control)"
same,binding signal,[6],"1.09 fold enrichment (6-mer frequency, TF over GST control)"
same,binding signal,[7],"1.11 fold enrichment (6-mer frequency, TF over GST control)"
same,binding signal,[8],"1.24 fold enrichment (6-mer frequency, TF over GST control)"
same,binding signal,[9],"1.16 fold enrichment (6-mer frequency, TF over GST control)"
same,binding signal,[10],"1.07 fold enrichment (6-mer frequency, TF over GST control)"
same,binding signal,[11],"1.08 fold enrichment (6-mer frequency, TF over GST control)"
same,binding signal,[12],"1.1 fold enrichment (6-mer frequency, TF over GST control)"
same,binding signal,[13],"1.06 fold enrichment (6-mer frequency, TF over GST control)"
same,binding signal,[14],"1.17 fold enrichment (6-mer frequency, TF over GST control)"
same,binding signal,[15],"1.19 fold enrichment (6-mer frequency, TF over GST control)"
